# Experimental data reported in the supplement of paper PMC3334620.
# Over roughly 33,000 sequences, “E-score (-0.5 to 0.5)” has its median near -0.053; the highest 2% begin near 0.37. This is one part of a sample in which the highest values are shown more often than they occur.
# Molecular target: Hap1 (UniProt P0CE41)
# Test: PBM E-score (8-mer binding enrichment) (E-score (-0.5 to 0.5)); higher = stronger / more preferred TF binding
# Conditions: protein concentration: 200 nM; construct: GST-DNA-binding domain
# Procedure: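 Universal 'all 10-mer' protein binding microarrays (Agilent AMADID 015681) probed with GST-tagged S. cerevisiae TFs (full-length or DBD) made by in vitro transcription/translation (PURExpress), about 100-200 nM. Bound TF was detected with fluorescent anti-GST. Each ungapped 8-mer (which stands for itself and its reverse complement) is scored by the PBM enrichment score (E-score), a modified Wilcoxon-Mann-Whitney statistic from -0.5 to +0.5, computed with the Universal PBM Analysis Suite. Scale: above 0.35 generally sequence-specific binding.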
# UniProt P0CE41, sequence (P0CE41 whole entry): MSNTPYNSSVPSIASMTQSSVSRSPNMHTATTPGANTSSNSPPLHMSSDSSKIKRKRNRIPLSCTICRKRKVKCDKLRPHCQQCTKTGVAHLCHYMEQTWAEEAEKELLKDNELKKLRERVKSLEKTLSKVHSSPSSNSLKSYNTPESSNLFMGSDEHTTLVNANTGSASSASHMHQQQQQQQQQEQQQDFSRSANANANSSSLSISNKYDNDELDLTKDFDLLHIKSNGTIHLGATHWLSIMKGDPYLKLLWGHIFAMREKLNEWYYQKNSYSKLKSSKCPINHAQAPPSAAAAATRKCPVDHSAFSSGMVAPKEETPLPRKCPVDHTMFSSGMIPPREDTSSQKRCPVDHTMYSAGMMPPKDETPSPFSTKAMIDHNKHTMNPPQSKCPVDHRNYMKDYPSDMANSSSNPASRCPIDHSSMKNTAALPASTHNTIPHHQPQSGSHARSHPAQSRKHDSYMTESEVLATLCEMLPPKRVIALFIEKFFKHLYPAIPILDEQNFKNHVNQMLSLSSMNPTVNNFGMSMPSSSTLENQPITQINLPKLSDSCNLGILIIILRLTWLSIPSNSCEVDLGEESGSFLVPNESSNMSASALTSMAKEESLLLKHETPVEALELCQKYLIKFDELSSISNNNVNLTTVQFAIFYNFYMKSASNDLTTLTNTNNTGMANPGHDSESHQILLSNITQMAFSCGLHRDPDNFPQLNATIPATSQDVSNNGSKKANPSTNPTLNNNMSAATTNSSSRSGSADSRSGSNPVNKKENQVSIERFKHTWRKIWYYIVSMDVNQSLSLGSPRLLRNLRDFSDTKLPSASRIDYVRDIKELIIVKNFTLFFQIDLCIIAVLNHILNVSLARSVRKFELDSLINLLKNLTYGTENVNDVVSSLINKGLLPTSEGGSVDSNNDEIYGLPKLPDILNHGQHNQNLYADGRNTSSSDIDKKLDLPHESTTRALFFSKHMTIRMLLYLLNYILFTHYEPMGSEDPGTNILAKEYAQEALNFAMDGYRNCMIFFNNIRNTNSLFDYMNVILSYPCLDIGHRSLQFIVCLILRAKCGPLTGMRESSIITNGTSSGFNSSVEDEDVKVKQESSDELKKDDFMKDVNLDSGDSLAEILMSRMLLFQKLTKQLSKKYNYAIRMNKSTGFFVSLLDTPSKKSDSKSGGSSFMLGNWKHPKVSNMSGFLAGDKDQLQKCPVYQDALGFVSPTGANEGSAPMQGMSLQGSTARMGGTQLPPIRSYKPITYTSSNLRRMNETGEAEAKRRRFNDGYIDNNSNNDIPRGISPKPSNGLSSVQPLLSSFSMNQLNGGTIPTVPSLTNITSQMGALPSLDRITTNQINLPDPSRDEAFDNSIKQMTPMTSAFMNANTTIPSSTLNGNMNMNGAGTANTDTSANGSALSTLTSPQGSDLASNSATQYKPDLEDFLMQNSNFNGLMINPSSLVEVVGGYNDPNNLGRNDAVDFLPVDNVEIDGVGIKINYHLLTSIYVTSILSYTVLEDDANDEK
row,Sequence,PBM E-score
1,CGGATCTC,0.279
2,CTCCGGCA,0.371
3,GATTTTGC,-0.0335
4,GGATCCAC,0.059
5,ACAGCGCG,0.0018
6,AACACCGG,0.409
7,ACCCGGAC,0.372
8,AACCTGTG,-0.315
9,CATGTCCG,0.372
10,AGGCGCAC,-0.0853
11,CTTCTAGA,-0.156
12,CCGGCGGC,0.364
13,ACGAGCCG,0.0797
14,GTCTTACA,-0.195
15,ATCCCAAG,-0.0728
16,CACCGGGA,0.261
17,CAGCATTC,-0.162
18,AGTTGATG,-0.292
19,AATTTCCC,0.06
20,ATCTCTTC,-0.0222
21,CGAGTTAC,-0.0647
22,ATCGGATC,0.339
23,CTCTCGGA,0.4
24,CATCCGGG,0.278
25,GGGTTTAA,0.387

row,Sequence,PBM E-score
1,CCTCCGGA,0.418
2,GGCAGGAC,0.0548
3,CCCCTGTA,-0.154
4,AACCGGAA,0.337
5,ACATCTCT,-0.0976
6,CGGGCTTA,0.437
7,GGGAAATA,0.13
8,ATGTGACG,-0.166
9,ATTGTCCC,0.0458
10,ACTCATCG,-0.0326
11,CCTCTAAG,-0.337
12,GAGGCCAA,-0.0324
13,CAGTCCGC,0.0912
14,GGGACGAC,-0.117
15,AGTTGCGC,0.0784
16,AAGTGACA,-0.105
17,AGGGAATA,0.127
18,CACGGATA,0.298
19,ACGCAACT,0.064
20,AAGTGGCG,-0.0765
21,CCGATCGG,0.402
22,GCCCCCGA,0.2
23,AGGCAATG,-0.17
24,CCGGTATC,0.433
25,AAAGCCGC,0.305

row,Sequence,PBM E-score
1,CATCTCCA,-0.0795
2,GACAGAGC,-0.162
3,CAGTCGAA,-0.204
4,CCGGAGAC,0.373
5,ATCTCCCC,0.0474
6,AAGCTCCG,0.411
7,CTGGTCAC,-0.325
8,ACTTATCG,0.415
9,GCCGATCC,0.258
10,GTACGATA,-0.189
11,CCCCGTGC,0.269
12,CGTCGGAC,0.338
13,CGGAAAAA,0.4
14,CGGATATA,0.482
15,CTCGGACC,0.375
16,CCCCGGAA,0.272
17,GGGTCATA,-0.00686
18,CGCCGAGC,0.364
19,CAGGACCG,-0.00407
20,CAACCTTC,-0.0289
21,AACGCCGT,0.273
22,CCCGGAAC,0.31
23,ACTCGTCG,-0.172
24,GTCCGGTA,0.419
25,ACCGGATA,0.359

row,Sequence,PBM E-score
1,CACAGTCA,-0.284
2,ACCGGGGA,0.284
3,ATATTTCC,0.427
4,AGACTTAA,-0.18
5,ATCGGTCA,0.318
6,ACCCCCGT,0.126
7,CCCGGTCA,0.262
8,CCGAAAAC,0.379
9,ACAAACGA,-0.145
10,TCTGTCCA,0.00731
11,ACAGACCT,-0.0718
12,AATATCCC,0.109
13,CTTTCAGC,0.0716
14,GGTTTTAA,0.334
15,AGCGCACC,0.149
16,TCGGCCGA,0.48
17,CAACCCAC,-0.131
18,CTGACCGA,0.258
19,CATCGCCC,0.128
20,CGGAGCGC,0.258
21,GGGGCTCA,-0.167
22,CGGACAAG,0.357
23,CGGAGGTC,0.261
24,GTCCGGAA,0.416
25,CCCGCACC,0.151

row,Sequence,PBM E-score
1,CGCGGGAG,0.0987
2,GCGGAGAA,0.349
3,AGGGTGAT,-0.15
4,AGGTTCAA,-0.0501
5,ACCGAGCT,0.294
6,AGAGGAGA,-0.242
7,ACGATAAC,0.0651
8,CGAGATGC,-0.0846
9,TCACTTAA,-0.167
10,ACCCGGAT,0.322
11,CGGCTAGC,0.0611
12,ACGGCAAC,-0.0151
13,GAAACGTC,-0.0511
14,GTCACCCA,-0.158
15,CTACGATA,-0.179
16,TCATAGGA,-0.112
17,GGCACGCC,-0.0738
18,GTTCCCGA,0.257
19,ACGGGCCG,0.29
20,CCGACCGG,0.428
21,GGTCCGCA,0.3
22,CGGGCCGA,0.379
23,ACGCTTGG,-0.193
24,AATCTCCG,0.476
25,GGTCCTAC,-0.0458

row,Sequence,PBM E-score
1,AGGCAAAG,-0.246
2,CCGGCCGA,0.453
3,TATCAGAA,0.0826
4,ATTTTCGC,0.0139
5,GTACTGTA,-0.119
6,AAATTCCA,0.0643
7,GCGGCGGA,0.382
8,CACCGCAC,0.0364
9,CGGACAAA,0.405
10,GTCCTACA,0.145
11,AGCCGAGA,0.267
12,ACGTCTAC,-0.179
13,CACCGATC,0.22
14,ACGCCGGG,0.306
15,CGCGAGCG,0.104
16,CCCCGGAC,0.397
17,TAACTTAA,0.0501
18,AATGCCGG,0.384
19,GCCGGTAC,0.293
20,CGTCCGAG,0.401
21,ACACTGAA,-0.0306
22,ACCAGACC,0.0586
23,AAAGTCCA,-0.0824
24,CTACTCCA,-0.0772
25,AACGTCCG,0.371

row,Sequence,PBM E-score
1,CCTCAAGG,-0.168
2,ATATTTCA,-0.15
3,TTCCGGAA,0.466
4,GAGAGATA,0.0119
5,CGCGGATC,0.172
6,AGCAACTA,-0.0755
7,CCGGACCG,0.431
8,ATTTCCAG,0.129
9,AGGTCCCA,-0.174
10,GCCGGACC,0.341
11,AGCCGGGA,0.231
12,CTCCGAAA,0.41
13,CCGAAGTC,0.318
14,CCTAGTTC,-0.00076
15,CTGAGTTC,-0.0173
16,GGCCCGGA,0.409
17,GCCGGAGC,0.344
18,ATTTCGGA,0.415
19,ACTCCGGC,0.389
20,GTGCGGAA,0.159
21,CACCACGC,-0.201
22,ATACCGGG,0.416
23,AGGAAACA,-0.0825
24,TGCTAGAA,-0.118
25,GGGACGGA,0.227

row,Sequence,PBM E-score
1,GGCGGTAA,0.373
2,ATGCGGAA,0.24
3,TAATTAGA,0.0224
4,GTCACCGA,0.142
5,AGGCAATA,-0.181
6,CCGCCCGA,0.37
7,ACGGAGAA,0.27
8,ACGGAGAT,0.445
9,CTCCCGGC,0.33
10,CTACCAGC,-0.319
11,GGGACGAA,0.0323
12,AATGGGCG,-0.0792
13,CGGACTTA,0.488
14,CTCTGTCA,-0.296
15,GGGATACC,0.196
16,ATTCCAAG,-0.177
17,AGCGGAGC,0.223
18,ACGAACCA,-0.038
19,CTCGGTCC,0.35
20,ACCGAAGA,0.207
21,GGGATATA,0.21
22,CGGCTATA,0.383
23,CATGTCCA,-0.0578
24,CCCACCGA,0.0319
25,ATGGAAAC,-0.0981

row,Sequence,PBM E-score
1,AAAGTCCG,0.446
2,AGCTCGGA,0.325
3,CCGGCAAA,0.387
4,CCGACGAG,0.259
5,AGCGATAC,0.065
6,TCCGAGGA,0.384
7,GCTATAGC,0.0502
8,CCGGTATA,0.425
9,CACCCTAC,-0.27
10,AGGTATTA,0.0089
11,GGTCCAAA,0.0135
12,CTCCGGCC,0.358
13,ATCAACAT,-0.109
14,GAAAGGGA,-0.0702
15,ACTGTCAG,-0.224
16,ACAAGAGC,-0.109
17,AGCTCCGC,0.306
18,CCGATAGC,0.372
19,AAATGCTC,0.0505
20,CACCGGCG,0.378
21,GTCCCGGA,0.343
22,AGGGAACG,-0.0997
23,GCTAGGGA,-0.228
24,AAAGTAAG,-0.163
25,CGCGAGGA,0.0251

row,Sequence,PBM E-score
1,ACCCCCGC,0.217
2,ACGAGATC,-0.15
3,CTCCGATA,0.432
4,ACGGACGA,0.359
5,TGACCTAA,-0.158
6,TAACCGGA,0.417
7,ACAGGAAT,-0.135
8,ACGGCCCT,-0.0855
9,CATTAACC,0.0537
10,TGCGGAAA,0.213
11,AGCTTTTG,-0.167
12,GCCGGTAA,0.422
13,TCCCGGGA,0.392
14,GATATGCA,0.0359
15,ACTCTTGG,-0.22
16,TCCGATCA,0.221
17,CGGATCCC,0.28
18,AGCGCAGG,0.00092
19,GATCGGGA,0.136
20,AAATCCGC,0.387
21,ACGCTCGA,-0.125
22,GTCCGCAC,0.237
23,CGGATATC,0.39
24,GACAGGGC,-0.0413
25,AACTCCGT,0.447

row,Sequence,PBM E-score
1,AAACCGGA,0.328
2,AGAACTCG,0.0147
3,TGTCCTAA,-0.338
4,CCCCGAAC,0.291
5,ATACCGCG,0.21
6,GTTCCCTA,-0.0618
7,ACTTCGGG,0.247
8,AGACCGAT,0.35
9,GTCGGCGA,0.218
10,CTAACTGC,-0.0433
11,GCCAACAC,0.0365
12,GAGGAACC,-0.0105
13,GCCGGCCC,0.372
14,AAAAGCCC,0.138
15,AAGTGCAC,-0.0983
16,TCGGAGAA,0.405
17,CCCGGAGG,0.285
18,CGGGCCCG,0.419
19,AAAACCCG,0.4
20,CGGAGTAA,0.37
21,AGAGCTGC,-0.128
22,ACCGGGGC,0.291
23,ACAGACGC,-0.0711
24,CCGGGCCA,0.348
25,GGCGGAAC,0.257

row,Sequence,PBM E-score
1,GTCGGATA,0.339
2,GGGAATAA,0.396
3,TATGTACA,-0.124
4,CGCCGATA,0.426
5,ATTCGGAG,0.299
6,AGTTACCG,0.266
7,CAAGAGAC,-0.289
8,CTACCCGA,0.161
9,GGGATGTA,0.124
10,CACCAAGC,-0.174
11,GGGCGGTA,0.315
12,CCGCCGGC,0.373
13,CGAAAGTA,0.0968
14,CGCGTGGA,-0.079
15,ATCACGGA,0.352
16,ATAGCCAG,-0.293
17,CAGGTATG,-0.00123
18,AGATTACA,0.0437
19,CCGGAGAA,0.428
20,AACGGTAG,-0.00937
21,CGGATGGA,0.238
22,GCGGAGGA,0.17
23,CCGCAACG,0.216
24,CCCTCGGA,0.373
25,GTGTCCGA,0.339

row,Sequence,PBM E-score
1,CACGCCAA,-0.148
2,ACTCCGAC,0.353
3,CGACCAGA,0.0439
4,CGGGGCAA,0.198
5,ATTTACCG,0.376
6,TCGCCCGA,0.362
7,AACTCCAT,0.139
8,CATCCGCC,0.244
9,ACTATCAA,0.0295
10,CGGTCTGA,0.205
11,GGGACTAA,0.0852
12,ACGCCCGC,0.183
13,CCCCGAAA,0.348
14,CGGTCATC,0.192
15,GGCGAAAC,0.194
16,CGGGTATA,0.435
17,CATGGTGA,-0.0558
18,ACGCCCAA,-0.133
19,AACGGGTG,0.29
20,GAAAATCC,0.167
21,ACCGGGCA,0.288
22,CCGGGACA,0.299
23,TCCGGGAA,0.376
24,CGTGATAA,-0.0733
25,AGCCCGAG,0.208

row,Sequence,PBM E-score
1,CGTTCCGA,0.123
2,GCCGGGAC,0.185
3,CCGCTATA,0.27
4,GCGATAGC,0.00865
5,CTACTAAC,-0.214
6,AAGCTAGC,-0.0783
7,CGCCCGGA,0.4
8,GAAGGCAA,-0.137
9,CATTTAGG,-0.112
10,GAGGGGAA,0.148
11,GAACCCGA,0.23
12,CGCGTCAC,-0.174
13,AGGCCCGA,0.279
14,AGGAGTAG,-0.195
15,GGGATTTA,0.327
16,CCGGACCC,0.374
17,CGGCATTA,0.459
18,CGCATCCA,-0.0122
19,TAGCCGAA,0.314
